# Laboratory results from ChEMBL document CHEMBL2218924, “A broad activity screen in support of a chemogenomic map for kinase signalling research and drug discovery” (Biochem J, 2013).
# Columns and labels:
# [1] = biological target: Ephrin type-A receptor 4 (Homo sapiens) (UniProt P54764); details: at 1 µM
# [2] = biological target: Ephrin type-A receptor 4 (Homo sapiens) (UniProt P54764); details: at 10 µM
# [3] = biological target: Ephrin type-A receptor 5 (Homo sapiens) (UniProt P54756); details: at 1 µM
# Sequence of Ephrin type-A receptor 5 (Homo sapiens) (P54756 whole entry): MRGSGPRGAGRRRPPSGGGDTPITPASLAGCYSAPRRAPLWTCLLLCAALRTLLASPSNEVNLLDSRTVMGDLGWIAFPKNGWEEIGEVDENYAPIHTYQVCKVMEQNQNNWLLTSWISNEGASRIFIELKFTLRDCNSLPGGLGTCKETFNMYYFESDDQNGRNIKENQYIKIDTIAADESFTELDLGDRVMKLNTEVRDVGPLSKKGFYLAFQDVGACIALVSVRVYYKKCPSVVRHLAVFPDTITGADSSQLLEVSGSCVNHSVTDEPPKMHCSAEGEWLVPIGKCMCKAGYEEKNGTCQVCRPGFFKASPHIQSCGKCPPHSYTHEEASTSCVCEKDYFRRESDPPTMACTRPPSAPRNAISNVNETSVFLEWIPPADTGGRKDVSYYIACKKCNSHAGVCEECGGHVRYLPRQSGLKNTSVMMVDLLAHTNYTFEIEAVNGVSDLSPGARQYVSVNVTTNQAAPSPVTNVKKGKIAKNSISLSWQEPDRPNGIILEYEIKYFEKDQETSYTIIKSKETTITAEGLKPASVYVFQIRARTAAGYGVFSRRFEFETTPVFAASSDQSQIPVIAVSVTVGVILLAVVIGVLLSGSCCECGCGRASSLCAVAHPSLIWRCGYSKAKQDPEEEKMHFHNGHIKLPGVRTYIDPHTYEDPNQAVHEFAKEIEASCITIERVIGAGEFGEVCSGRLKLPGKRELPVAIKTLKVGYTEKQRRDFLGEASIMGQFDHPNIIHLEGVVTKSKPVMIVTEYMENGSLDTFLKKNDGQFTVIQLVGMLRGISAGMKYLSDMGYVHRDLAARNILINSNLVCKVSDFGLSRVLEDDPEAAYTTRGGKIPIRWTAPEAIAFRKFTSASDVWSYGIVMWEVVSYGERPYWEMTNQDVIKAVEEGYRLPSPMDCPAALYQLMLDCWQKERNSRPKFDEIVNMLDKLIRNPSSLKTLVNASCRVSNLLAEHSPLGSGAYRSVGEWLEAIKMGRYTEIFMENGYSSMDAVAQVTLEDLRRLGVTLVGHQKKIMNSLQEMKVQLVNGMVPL
# [4] = biological target: Ephrin type-A receptor 5 (Homo sapiens) (UniProt P54756); details: at 10 µM
# [5] = biological target: Ephrin type-A receptor 7 (Homo sapiens) (UniProt Q15375); details: at 10 µM
# Sequence of Ephrin type-A receptor 7 (Homo sapiens) (Q15375 28-998 limits assumed): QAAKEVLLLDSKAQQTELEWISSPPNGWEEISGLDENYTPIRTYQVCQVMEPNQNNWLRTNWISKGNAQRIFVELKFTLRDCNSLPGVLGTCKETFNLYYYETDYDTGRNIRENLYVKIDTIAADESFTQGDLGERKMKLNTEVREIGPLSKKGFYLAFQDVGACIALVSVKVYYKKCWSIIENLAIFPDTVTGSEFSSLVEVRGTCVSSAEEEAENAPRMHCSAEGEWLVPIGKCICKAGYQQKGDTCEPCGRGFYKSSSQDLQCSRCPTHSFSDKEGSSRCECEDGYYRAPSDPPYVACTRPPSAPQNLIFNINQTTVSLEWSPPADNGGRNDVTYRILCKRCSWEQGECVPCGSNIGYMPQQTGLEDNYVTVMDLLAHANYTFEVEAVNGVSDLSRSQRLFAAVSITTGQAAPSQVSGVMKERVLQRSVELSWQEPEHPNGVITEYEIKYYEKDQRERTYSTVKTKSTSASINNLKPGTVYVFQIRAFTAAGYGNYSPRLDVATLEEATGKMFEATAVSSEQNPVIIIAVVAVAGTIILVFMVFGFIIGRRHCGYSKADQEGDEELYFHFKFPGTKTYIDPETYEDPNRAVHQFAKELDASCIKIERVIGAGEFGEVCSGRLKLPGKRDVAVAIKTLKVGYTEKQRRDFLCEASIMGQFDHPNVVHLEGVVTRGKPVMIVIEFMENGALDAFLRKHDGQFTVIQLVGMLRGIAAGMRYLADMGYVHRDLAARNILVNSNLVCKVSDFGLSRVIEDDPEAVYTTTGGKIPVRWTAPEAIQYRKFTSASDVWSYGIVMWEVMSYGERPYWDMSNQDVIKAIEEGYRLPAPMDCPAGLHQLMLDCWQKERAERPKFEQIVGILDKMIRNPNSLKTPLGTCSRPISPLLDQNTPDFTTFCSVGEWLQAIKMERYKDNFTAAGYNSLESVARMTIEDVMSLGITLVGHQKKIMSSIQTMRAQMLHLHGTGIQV
# [6] = biological target: T1, Ephrin type-B receptor 1 (Homo sapiens) (UniProt P54762); details: at 1 µM
# T1 sequence (whole entry): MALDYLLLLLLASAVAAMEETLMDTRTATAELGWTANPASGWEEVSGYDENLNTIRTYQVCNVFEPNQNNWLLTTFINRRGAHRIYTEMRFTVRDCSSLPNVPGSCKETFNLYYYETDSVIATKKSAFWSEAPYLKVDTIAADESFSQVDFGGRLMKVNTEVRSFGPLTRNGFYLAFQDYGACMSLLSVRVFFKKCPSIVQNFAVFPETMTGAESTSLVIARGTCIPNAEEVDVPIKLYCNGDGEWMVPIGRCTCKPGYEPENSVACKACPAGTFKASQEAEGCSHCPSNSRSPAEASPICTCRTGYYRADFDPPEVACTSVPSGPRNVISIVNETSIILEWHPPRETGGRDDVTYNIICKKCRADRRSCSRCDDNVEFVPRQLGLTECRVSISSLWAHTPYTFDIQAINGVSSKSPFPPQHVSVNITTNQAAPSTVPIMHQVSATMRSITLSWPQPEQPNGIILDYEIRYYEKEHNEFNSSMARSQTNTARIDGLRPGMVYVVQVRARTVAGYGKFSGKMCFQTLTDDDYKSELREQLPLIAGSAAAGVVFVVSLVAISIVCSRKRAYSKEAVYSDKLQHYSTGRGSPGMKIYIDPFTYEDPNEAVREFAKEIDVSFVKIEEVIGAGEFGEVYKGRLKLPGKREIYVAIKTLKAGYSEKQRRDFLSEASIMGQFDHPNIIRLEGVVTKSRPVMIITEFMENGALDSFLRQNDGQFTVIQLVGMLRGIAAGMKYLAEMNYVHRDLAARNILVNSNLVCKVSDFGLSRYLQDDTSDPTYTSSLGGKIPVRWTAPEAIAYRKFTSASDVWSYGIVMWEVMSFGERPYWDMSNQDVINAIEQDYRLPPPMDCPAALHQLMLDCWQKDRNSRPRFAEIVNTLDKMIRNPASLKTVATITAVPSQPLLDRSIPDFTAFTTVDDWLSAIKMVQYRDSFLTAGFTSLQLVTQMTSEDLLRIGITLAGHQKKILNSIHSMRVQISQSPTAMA
# [7] = biological target: T1, Ephrin type-B receptor 1 (Homo sapiens); details: at 10 µM
# [8] = biological target: T2, Ephrin type-B receptor 2 (Homo sapiens) (UniProt P29323); details: at 1 µM
# T2 sequence (whole entry): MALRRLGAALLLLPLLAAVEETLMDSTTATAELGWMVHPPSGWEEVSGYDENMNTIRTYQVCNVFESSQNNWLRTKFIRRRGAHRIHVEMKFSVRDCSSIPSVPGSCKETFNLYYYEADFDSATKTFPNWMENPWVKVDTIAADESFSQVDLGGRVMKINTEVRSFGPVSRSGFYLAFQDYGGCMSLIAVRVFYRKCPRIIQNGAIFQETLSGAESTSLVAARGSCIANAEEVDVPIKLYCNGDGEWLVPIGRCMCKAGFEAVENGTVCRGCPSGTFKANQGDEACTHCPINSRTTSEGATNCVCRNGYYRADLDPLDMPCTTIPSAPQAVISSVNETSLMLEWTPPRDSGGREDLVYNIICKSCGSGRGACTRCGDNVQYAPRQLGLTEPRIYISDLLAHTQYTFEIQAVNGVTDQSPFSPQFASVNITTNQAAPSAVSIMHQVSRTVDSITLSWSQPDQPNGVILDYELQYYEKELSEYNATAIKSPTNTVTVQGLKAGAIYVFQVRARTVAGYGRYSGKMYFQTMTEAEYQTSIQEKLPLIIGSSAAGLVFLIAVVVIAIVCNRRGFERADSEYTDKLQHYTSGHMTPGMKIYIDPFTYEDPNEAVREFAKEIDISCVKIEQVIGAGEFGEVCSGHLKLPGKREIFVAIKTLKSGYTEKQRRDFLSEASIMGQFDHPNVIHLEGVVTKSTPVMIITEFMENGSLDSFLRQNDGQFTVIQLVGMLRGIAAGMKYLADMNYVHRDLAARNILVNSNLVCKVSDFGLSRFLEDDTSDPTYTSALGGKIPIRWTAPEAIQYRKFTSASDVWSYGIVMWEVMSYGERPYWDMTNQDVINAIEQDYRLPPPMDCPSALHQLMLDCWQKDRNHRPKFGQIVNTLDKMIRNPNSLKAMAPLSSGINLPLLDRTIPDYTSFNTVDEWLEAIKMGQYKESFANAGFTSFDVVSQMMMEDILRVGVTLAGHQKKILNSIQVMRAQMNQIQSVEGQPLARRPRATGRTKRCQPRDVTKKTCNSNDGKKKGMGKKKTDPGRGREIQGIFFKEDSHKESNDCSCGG
# [9] = biological target: T2, Ephrin type-B receptor 2 (Homo sapiens); details: at 10 µM
# [10] = biological target: T3, Ephrin type-B receptor 3 (Homo sapiens) (UniProt P54753); details: at 1 µM
# T3 sequence (whole entry): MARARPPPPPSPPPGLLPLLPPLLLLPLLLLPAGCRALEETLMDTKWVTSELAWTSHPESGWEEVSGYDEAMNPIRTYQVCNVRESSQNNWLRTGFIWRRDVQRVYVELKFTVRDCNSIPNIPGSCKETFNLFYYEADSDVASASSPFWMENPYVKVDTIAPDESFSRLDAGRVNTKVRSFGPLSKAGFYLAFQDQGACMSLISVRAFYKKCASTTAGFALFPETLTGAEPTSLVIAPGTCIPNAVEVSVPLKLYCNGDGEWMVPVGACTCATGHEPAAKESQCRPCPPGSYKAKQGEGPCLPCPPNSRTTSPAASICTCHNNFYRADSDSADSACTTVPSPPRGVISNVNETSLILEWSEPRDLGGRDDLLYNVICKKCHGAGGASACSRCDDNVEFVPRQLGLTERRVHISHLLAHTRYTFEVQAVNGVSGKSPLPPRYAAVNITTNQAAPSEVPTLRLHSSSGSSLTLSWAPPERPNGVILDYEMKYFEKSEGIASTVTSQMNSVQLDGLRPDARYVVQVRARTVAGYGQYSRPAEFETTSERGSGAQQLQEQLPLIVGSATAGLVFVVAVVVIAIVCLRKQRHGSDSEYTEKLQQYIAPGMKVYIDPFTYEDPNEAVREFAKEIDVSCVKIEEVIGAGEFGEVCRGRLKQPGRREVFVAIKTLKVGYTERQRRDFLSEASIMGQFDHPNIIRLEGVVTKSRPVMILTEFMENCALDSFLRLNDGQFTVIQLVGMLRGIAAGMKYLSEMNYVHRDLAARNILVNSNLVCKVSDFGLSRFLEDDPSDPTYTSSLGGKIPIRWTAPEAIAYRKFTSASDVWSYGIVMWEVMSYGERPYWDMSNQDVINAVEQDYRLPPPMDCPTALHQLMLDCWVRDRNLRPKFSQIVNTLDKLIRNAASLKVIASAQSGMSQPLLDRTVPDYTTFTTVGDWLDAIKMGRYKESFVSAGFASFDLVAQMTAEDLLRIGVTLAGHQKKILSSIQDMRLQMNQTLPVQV
# [11] = biological target: T3, Ephrin type-B receptor 3 (Homo sapiens); details: at 10 µM
# [12] = biological target: T4, Ephrin type-B receptor 4 (Homo sapiens) (UniProt P54760); details: at 10 µM
# T4 sequence (whole entry): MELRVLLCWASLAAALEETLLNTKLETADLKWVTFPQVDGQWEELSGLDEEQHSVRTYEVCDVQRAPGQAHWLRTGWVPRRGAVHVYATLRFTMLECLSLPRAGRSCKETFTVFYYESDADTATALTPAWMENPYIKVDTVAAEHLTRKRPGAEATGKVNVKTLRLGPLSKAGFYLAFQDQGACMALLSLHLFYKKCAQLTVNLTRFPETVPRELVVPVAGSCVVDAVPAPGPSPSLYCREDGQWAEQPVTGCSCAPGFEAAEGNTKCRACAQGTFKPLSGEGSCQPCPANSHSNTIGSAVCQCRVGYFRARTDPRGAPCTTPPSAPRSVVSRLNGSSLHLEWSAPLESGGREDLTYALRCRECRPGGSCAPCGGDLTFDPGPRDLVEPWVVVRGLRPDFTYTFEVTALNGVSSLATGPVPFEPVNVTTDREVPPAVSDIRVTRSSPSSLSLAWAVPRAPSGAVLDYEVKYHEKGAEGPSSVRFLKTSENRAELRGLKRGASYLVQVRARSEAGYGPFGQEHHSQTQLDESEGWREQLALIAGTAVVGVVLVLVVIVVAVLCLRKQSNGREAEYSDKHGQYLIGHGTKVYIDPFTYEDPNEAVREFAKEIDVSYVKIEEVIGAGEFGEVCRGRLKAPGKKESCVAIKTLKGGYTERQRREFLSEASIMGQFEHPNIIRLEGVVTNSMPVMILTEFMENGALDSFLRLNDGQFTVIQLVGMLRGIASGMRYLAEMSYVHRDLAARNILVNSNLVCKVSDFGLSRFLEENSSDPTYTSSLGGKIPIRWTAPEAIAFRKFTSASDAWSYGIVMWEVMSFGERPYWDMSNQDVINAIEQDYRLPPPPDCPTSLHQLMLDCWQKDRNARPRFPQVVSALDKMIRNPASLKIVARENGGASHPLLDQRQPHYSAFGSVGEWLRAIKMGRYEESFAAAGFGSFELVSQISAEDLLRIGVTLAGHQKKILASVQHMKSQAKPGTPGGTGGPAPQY
# [13] = biological target: Receptor tyrosine-protein kinase erbB-4 (Homo sapiens) (UniProt Q15303); details: at 1 µM
# Sequence of Receptor tyrosine-protein kinase erbB-4 (Homo sapiens) (Q15303 whole entry): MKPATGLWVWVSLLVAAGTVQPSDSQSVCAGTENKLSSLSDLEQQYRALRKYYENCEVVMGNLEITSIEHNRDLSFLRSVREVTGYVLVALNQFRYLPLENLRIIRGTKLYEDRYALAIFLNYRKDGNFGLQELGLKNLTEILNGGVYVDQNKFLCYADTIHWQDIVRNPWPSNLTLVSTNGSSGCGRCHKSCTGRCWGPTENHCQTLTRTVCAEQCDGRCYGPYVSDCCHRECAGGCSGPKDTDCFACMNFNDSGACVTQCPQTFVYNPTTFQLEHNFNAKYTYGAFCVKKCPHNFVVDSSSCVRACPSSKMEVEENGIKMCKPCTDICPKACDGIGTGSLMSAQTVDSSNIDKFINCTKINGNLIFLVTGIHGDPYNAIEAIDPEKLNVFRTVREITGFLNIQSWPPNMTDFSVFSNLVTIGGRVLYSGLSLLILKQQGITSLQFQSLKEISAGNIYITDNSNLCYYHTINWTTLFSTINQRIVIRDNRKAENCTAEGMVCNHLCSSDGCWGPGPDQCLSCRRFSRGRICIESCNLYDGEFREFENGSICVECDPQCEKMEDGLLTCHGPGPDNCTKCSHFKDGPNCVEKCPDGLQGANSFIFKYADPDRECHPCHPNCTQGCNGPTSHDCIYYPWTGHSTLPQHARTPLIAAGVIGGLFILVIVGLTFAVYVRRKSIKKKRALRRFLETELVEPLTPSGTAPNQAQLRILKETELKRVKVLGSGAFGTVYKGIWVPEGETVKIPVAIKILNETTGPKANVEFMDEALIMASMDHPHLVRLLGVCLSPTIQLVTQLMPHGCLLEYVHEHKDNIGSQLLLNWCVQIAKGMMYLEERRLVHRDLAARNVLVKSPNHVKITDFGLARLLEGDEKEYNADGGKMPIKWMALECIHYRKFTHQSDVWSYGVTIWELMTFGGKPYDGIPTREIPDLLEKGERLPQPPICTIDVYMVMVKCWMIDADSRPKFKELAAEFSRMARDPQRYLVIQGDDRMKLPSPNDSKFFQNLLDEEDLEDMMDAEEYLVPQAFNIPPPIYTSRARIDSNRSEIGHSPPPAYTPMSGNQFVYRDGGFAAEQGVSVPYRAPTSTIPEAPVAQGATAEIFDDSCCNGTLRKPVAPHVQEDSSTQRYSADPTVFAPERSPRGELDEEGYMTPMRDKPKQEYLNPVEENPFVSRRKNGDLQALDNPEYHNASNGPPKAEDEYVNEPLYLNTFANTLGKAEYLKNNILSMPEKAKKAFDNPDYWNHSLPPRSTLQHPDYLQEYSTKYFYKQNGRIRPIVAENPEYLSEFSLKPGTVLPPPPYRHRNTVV
# [14] = biological target: Receptor tyrosine-protein kinase erbB-4 (Homo sapiens) (UniProt Q15303); details: at 10 µM
# [15] = biological target: T5, Ephrin type-A receptor 3 (Homo sapiens) (UniProt P29320); details: at 10 µM
# T5 sequence (whole entry): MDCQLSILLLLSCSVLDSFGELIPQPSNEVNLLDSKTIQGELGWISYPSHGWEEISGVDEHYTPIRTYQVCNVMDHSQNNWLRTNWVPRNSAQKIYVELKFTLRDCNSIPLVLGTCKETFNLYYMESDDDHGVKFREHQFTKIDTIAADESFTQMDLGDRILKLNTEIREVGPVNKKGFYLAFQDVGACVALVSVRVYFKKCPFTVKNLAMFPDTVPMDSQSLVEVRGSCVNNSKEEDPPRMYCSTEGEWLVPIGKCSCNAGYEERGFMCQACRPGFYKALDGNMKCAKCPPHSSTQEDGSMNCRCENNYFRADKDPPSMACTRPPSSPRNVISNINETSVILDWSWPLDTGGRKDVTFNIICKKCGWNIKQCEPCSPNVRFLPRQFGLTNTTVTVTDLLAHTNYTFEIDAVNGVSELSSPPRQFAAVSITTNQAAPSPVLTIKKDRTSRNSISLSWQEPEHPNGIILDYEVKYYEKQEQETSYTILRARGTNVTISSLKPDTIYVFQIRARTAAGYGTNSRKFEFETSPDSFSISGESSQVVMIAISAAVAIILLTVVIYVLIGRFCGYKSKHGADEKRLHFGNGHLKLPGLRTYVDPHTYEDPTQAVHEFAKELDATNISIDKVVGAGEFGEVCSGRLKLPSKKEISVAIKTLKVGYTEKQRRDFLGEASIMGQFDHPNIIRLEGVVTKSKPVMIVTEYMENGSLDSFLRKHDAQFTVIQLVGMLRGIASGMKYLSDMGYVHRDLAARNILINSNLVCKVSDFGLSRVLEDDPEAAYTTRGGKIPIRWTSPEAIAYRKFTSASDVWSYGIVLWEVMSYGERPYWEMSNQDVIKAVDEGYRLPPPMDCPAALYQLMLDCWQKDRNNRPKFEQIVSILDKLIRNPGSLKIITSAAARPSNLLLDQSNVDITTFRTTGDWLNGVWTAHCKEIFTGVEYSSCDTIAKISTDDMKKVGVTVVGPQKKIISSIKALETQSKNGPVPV
# [16] = biological target: Ephrin type-A receptor 7 (Homo sapiens) (UniProt Q15375); details: at 1 µM
# [17] = biological target: Focal adhesion kinase 1 (Homo sapiens) (UniProt Q05397); details: at 1 µM
# Sequence of Ephrin type-A receptor 4 (Homo sapiens) (P54764 whole entry): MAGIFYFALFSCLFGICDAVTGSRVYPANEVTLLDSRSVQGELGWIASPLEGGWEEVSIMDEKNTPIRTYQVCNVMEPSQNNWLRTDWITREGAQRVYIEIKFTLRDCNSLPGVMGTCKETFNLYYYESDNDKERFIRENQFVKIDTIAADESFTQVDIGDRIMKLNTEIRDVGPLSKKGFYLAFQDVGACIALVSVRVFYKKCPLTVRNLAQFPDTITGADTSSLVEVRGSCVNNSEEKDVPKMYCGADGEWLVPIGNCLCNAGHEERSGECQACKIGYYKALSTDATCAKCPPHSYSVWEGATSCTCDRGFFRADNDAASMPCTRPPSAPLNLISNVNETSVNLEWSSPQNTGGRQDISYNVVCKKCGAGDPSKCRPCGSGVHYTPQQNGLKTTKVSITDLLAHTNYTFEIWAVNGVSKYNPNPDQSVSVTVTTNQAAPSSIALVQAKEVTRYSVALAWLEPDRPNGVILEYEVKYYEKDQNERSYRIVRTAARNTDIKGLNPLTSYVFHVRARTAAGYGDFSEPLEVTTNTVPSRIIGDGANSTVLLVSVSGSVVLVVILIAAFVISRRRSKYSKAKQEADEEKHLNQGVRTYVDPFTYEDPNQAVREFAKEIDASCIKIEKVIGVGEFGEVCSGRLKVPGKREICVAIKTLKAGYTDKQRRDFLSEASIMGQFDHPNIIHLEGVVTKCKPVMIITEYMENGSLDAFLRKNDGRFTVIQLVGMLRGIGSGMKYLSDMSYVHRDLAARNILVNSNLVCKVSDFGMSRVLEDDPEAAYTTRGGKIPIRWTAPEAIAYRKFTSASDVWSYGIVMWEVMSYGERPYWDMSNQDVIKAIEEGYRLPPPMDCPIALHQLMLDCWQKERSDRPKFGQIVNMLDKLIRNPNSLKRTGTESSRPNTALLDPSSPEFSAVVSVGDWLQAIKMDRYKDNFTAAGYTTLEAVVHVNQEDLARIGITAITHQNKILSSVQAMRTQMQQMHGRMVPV
structure (smiles),measurement,setting,value
COc1ccc(CNC(=O)Nc2ncc([N+](=O)[O-])s2)cc1,residual activity,[1],100%
same,residual activity,[2],102%
same,residual activity,[3],114%
same,residual activity,[4],102%
same,residual activity,[5],80%
same,residual activity,[6],111%
same,residual activity,[7],80%
same,residual activity,[8],105%
same,residual activity,[9],117%
same,residual activity,[10],117% (inactive)
same,residual activity,[11],105%
same,residual activity,[12],78%
same,residual activity,[13],43%
same,residual activity,[14],33%
CCOC(=O)c1c(C)[nH]c(/C=C2\C(=O)Nc3ccccc32)c1C,residual activity,[15],99%
same,residual activity,[16],97%
same,residual activity,[5],93%
same,residual activity,[6],97%
same,residual activity,[17],133%
O=S(=O)(NCCNC/C=C/c1ccc(Br)cc1)c1cccc2cnccc12,residual activity,[3],117%
same,residual activity,[14],74%
